Test results: PubChem BioAssay (NCATS)
Results filed as inconclusive are left out. Active and inactive are the calls of the source. Unless noted, calls follow the shape of the dose curve; as a rule, active = well fitted curve in either direction with a large enough effect (not every such curve was filed as active); inconclusive = small, poorly fitted or top-dose-only effect, or another doubt; inactive = flat fitted curve, though single readings scatter.

Key:
[1] = AP1 Signaling Pathway (AID 357); conditions: ME-180 AP-1-bla reporter, EGF-induced, beta-lactamase ratio, 5 h; at 17.2 µM (top of the series) unless noted;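 also: ME-180 reporter cells stimulated with EGF at its EC50 level; % is scaled to controls: 0 for no effect and ±100 for the full control effect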
Method in brief: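 Cells are seeded overnight, exposed to compound titrations and an EC50 level of EGF for 5 hours at 37 °C, then loaded with CCF4 dye for 2.5 hours. Beta-lactamase activity under the AP-1 element is read as a blue/green ratio.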

[2] = Stat Signaling Pathway (AID 446); conditions: ME-180 SIE beta-lactamase reporter, IL-6 stimulated, 5 h; at 17.2 µM (top of the series) unless noted;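 also: ME-180 cervical cancer cells given 40 pM IL-6 alongside compound; SIE-controlled beta-lactamase reporter measured as 460/530 nm FRET emission ratio; % is scaled to controls: 0 for no effect and ±100 for the full control effect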
Method in brief: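 Reporter line: ME-180 cervical carcinoma, SIE-beta-lactamase. Treatment: compound with 40 pM IL-6, 5 hrs, 37 C, in low-serum OPTI-MEM with 10 mM HEPES pH 7.3. Detection: 460/530 nm fluorescence.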

[3] = target: Glucocorticoid receptor (Homo sapiens) (UniProt P04150); assay: GR-GFP Redistribution (AID 450;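 active = compounds whose dose series gives a full or clear partial fitted curve of increased nuclear translocation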; also: potency is read from the fitted curve at half-maximal effect)
[4] = target: Glucocorticoid receptor (Homo sapiens) (UniProt P04150); assay: GR-EFC Redistribution (AID 451; calls by dose curve; also: potency is read from the fitted curve at half-maximal effect); conditions: CHO-K1 GR-EFC translocation, beta-gal luminescence, 2 h
Method in brief: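 Translocation of GR-ED fusion to nuclear EA restores b-gal, read by luminescence after 1 h room-temperature detection. Engineered CHO-K1 biosensor cells, 1,000/well, exposed 2 h at 37 C to titrations up to 46 uM final.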

[5] = target: Mitogen-activated protein kinase 10 (Mus musculus) (UniProt Q61831); assay: JNK3 AlphaScreen Assay (AID 530);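 also: kinase came from lysate of stimulated human HepG2 cells; signal reports phosphorylation of biotinylated GST-cJun 1-79 at Ser73 with 10 µM ATP; % is scaled to controls: 0 for no effect and ±100 for the full control effect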
Method in brief: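 Room-temperature AlphaScreen kinase assay; pre-activated HepG2 lysate as JNK3 source, biotin-GST-cJun(1-79) substrate, 10 uM ATP, compound 15 min preincubation.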

[6] = Confirmation and Secondary Assay for Modulators of Hemoglobin Beta Chain Splicing at IVS2 654 locus (AID 910; active = well fitted activation curve with a large enough effect;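 also: HeLa cells stably carrying EGFP split by mutant beta-globin IVS2-654 intron; per-well total GFP intensity by laser scanning cytometry after 2-day treatment; % of control where 0% means no effect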)
Method in brief: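 Readout: per-well total peak green fluorescence (488 nm ex, 500–520 nm em) from objects 5–250 µm, reflecting correct splicing of an EGFP-654 reporter. Compounds were applied for 2 days at 37 °C to overnight-plated HeLa EGFP-654 cells; controls were DMSO and 500 nM IVS2-654 PNA.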

Chain of Glucocorticoid receptor (Homo sapiens) (P04150 whole entry, looked up, the tested form may be a part): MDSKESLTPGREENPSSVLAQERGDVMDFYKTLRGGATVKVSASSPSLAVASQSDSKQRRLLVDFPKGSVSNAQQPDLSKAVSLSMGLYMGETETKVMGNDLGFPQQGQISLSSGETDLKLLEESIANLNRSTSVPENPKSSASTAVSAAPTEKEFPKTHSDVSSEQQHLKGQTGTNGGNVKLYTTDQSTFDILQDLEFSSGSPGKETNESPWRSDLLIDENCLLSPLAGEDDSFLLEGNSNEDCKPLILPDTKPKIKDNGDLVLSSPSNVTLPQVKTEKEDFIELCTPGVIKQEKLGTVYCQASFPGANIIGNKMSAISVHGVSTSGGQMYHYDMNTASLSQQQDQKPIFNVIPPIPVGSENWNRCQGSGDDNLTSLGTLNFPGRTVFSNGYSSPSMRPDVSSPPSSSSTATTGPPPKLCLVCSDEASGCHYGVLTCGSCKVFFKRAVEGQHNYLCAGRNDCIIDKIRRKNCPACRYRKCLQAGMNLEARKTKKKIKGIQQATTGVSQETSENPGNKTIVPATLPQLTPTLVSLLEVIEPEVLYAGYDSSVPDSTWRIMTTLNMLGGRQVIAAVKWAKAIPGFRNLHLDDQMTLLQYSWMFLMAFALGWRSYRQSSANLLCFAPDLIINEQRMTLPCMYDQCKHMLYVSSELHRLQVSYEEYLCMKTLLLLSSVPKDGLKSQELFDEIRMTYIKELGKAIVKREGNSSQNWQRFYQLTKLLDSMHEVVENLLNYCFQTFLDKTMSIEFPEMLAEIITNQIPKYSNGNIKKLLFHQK

CCOC(=O)c1[nH]c2ccc(Br)cc2c1NC(=O)CNC
inactive: activity change, negative = inhibition [1] 18.8% | activity, negative = inhibition [2] -1.05% | Potency [3] > 20.6 µM

CCCCn1c(O)c(C=NCCCN(C)C)c(=O)[nH]c1=O
inactive: activity change, negative = inhibition [1] -1.31% | activity, negative = inhibition [2] 3.99% | Potency [3] > 20.6 µM

Fc1ccc2[nH]c3c(N4CCN(C5CCCCC5)CC4)ncnc3c2c1
inactive: activity change, negative = inhibition [1] 7.44% | activity, negative = inhibition [2] 16.1% | Potency [3] > 20.6 µM

CCCCCn1c2nc3ccccc3nc2c2c(=O)n(CC(C)C)cnc21
inactive: activity change, negative = inhibition [1] 2.71% | activity, negative = inhibition [2] -12.9% | Potency [3] > 20.6 µM

CC(C)(C)c1cccc(/C=N/O)c1O
inactive: activity change, negative = inhibition [1] -17.8% | activity, negative = inhibition [2] -5.38% | Potency [3] > 20.6 µM

COc1ccc(/C(O)=C2\C(=O)C(=O)N(c3cc(C)on3)C2c2ccccc2OC)cc1C (stereo unspecified)
inactive: activity change, negative = inhibition [1] -17.1% | activity, negative = inhibition [2] -23.5% | Potency [3] > 20.6 µM

Cc1cccc(CNc2ccnc(-c3ccc(N(C)C)cc3)n2)c1
inactive: activity change, negative = inhibition [1] -16% [at 7.69 µM] | activity, negative = inhibition [2] -22.6% [at 7.69 µM] | Potency [3] > 46 µM | Potency [4] > 46 µM | Potency [5] | Potency [6]

N#Cc1cc(Oc2cccc3cccnc23)c(-n2nnc3ccccc32)cc1C#N
inactive: activity change, negative = inhibition [1] 11.4% | activity, negative = inhibition [2] 11.7% | Potency [3] > 20.6 µM

CC(C)c1nc(NCC2CCCO2)c(C#N)c2c1COC(C)(C)C2 (stereo unspecified)
inactive: activity change, negative = inhibition [1] -26.1% | activity, negative = inhibition [2] -3.72% | Potency [3] > 20.6 µM

COc1ccc(CSc2nnc3n(C)c(=O)c4c5c(sc4n23)CCCC5)cc1
inactive: activity change, negative = inhibition [1] -2.6% | activity, negative = inhibition [2] 0.924% | Potency [3] > 20.6 µM

CC(C)COc1ccc(C(=O)OCCN2CCOCC2)c(O)c1
inactive: activity change, negative = inhibition [1] 1.3% | activity, negative = inhibition [2] 0.653% | Potency [3] > 20.6 µM
